Bioassay records (PubChem BioAssay)
hERG WT inh – qHTS for Inhibitors of KCHN2 3.1: Wildtype qHTS; Voltage-gated inwardly rectifying potassium channel KCNH2 (Homo sapiens), Q12809; activity change, % at 1.84 µM; U2OS, BacMam KCNH2, thallium flux FluxOr; active compounds read low; hit rate 0.37% among 340,000;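 active = maximum activity change below -70%; inconclusive = maximum activity change between -70% and -50%; inactive = maximum activity change above -50%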; also: % is scaled to controls: 0 for no effect and ±100 for the full control effect
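U2OS cells were transduced with wild-type KCNH2 virus (2.03 x 10^8 / mL) for 4 h at room temperature, then cultured overnight at 37 C. Thallium flux was read with FluxOr dye. Rate constants were normalized to DMSO controls.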
Glioma ERSR ind – qHTS for Inducers of the Endoplasmic Reticulum Stress Response (ERSR) in Human Glioma: qHTS; AID 602332, 2012; hit rate 0.02% among 420,000; U87-MG GRP78 promoter luciferase reporter, 16 h; Potency, µM, for the others: top-dose activation, most hits filed as activators; also: potency is read from the fitted curve at half-maximal effect; series mostly up to about 76 µM; % of control where 0% means no effect; nearly all actives have a fitted effect of over 35% in size
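Stably transfected U87-MG human glioma cells carrying a GRP78-based luminescent sensor were seeded at 1000 cells/well, pin-dosed with compounds and incubated 16 h. Luciferase reagent was then added, and end-point luminescence was read after 10 min at room temperature.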
PTHR1 ag – qHTS for PTHR1 Agonists: Primary Screen. Parathyroid hormone/parathyroid hormone-related peptide receptor (Homo sapiens), Q03431. Potency, µM (top dose mostly 115 µM), for the others: at the top dose activation, actives largely listed as activators. HEK293 GP2 PTHR1 cells, GloSensor cAMP luminescence, 1 h. hit rate 0.075% among 410,000; also: potency is read from the fitted curve at half-maximal effect; nearly all actives have a fitted effect of over 55% in size
Target sequence (Q03431 whole entry, looked up): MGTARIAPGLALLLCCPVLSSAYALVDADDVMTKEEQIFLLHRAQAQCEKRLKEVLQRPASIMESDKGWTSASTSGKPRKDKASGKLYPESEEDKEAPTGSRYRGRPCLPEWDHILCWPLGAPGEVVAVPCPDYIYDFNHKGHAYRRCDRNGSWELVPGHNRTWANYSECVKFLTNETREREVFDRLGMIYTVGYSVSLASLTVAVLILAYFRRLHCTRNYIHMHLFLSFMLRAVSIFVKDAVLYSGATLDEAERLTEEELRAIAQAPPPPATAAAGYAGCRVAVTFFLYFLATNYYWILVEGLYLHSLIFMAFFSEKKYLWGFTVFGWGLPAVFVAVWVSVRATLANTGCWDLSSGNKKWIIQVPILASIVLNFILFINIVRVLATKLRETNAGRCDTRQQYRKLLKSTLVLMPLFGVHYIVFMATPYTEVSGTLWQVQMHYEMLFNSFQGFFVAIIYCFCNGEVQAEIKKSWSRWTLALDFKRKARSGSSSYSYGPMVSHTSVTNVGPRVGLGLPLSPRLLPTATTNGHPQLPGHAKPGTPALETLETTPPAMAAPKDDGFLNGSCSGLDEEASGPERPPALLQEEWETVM
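HEK-293-derived GP2 cells expressing PTHR1 and a GloSensor cAMP reporter, 3,000/well, plated overnight, given luciferin plus IBMX (each 0.5 mM as added) for 1 h at 37 °C, then compound for 1 h at 37 °C. Luminescence was read after 15 min at room temperature.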
RXFP1 agonist – qHTS Assay for Agonists of the Relaxin Receptor RXFP1. Relaxin receptor 1 (Homo sapiens), Q9HBX9. HEK293T-RXFP1 cAMP TR-FRET, 30 min; response scale: percent of porcine relaxin response, buffer zero. Potency, µM (titrated, usually from 57.5 µM), for the others: at the top dose activation, hits mostly activators. hit rate 0.3% among 370,000; also: potency is read from the fitted curve at half-maximal effect; % is scaled to controls: 0 for no effect and ±100 for the full control effect; nearly all actives have a fitted effect of over 60% in size
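HEK293T cells stably expressing RXFP1 were pretreated with the PDE4 inhibitor Ro 20174, exposed to compounds for 30 min at 37C, lysed, and cAMP was read by TR-FRET. Data normalized to buffer (basal) and 29 nM porcine relaxin (100%).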
KCNH2 3.1 inh – qHTS for Inhibitors of KCHN2 3.1: Mutant qHTS; U2OS KCNH2 3.1, thallium flux FluxOr; active compounds read low; activity change, % (tested at about 1.8 µM); hit rate 0.95% among 340,000;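 active = maximum activity change below -70%; inconclusive = maximum activity change from -70% to -50%; inactive = maximum activity change above -50%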;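 also: thallium influx rate constant from kinetic fluorescence after stimulation buffer; % is scaled to controls: 0 for no effect and ±100 for the full control effect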
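Channel expression came from 3.1 mutant virus (1.77 x 10^8 /mL) applied to suspended U2OS cells for 4 h. Flux was tracked with FluxOr dye plus Red40 quencher, and kinetic rate constants normalized to controls.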
RXFP1 antag – qHTS Assay for Antagonists of the Relaxin Receptor RXFP1. Relaxin receptor 1 (Homo sapiens), Q9HBX9. HEK293-RXFP1, relaxin-stimulated cAMP HTRF, 30 min; active compounds read low. activity change, negative = inhibition, % at 57.5 µM. hit rate 0.59% among 350,000. AID 1259400, 2018;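 active = activity change of -60% or lower, but not beyond a set lower limit; inconclusive = change between -60% and -40%, or beyond the set limit; inactive = change above -40%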; also: % is scaled to controls: 0 for no effect and ±100 for the full control effect
Numbers without * were called inactive; i = inactive; ? = inconclusive; . = not tested or not shown; [ ] = another dose, or the depositor's remark. Rows were chosen to be rich in hits. Some 1.4% of all compounds tested hit in one or more screens of this group. Unless noted, calls follow the shape of the dose curve; as a rule, active = well fitted curve in the direction sought with a large enough effect; inconclusive = small, poorly fitted or top-dose-only effect, or another doubt; inactive = no such curve, though single readings can be large; an effect the other way counts as inactive or inconclusive.

SMILES | hERG WT inh | Glioma ERSR ind | PTHR1 ag | RXFP1 agonist | KCNH2 3.1 inh | RXFP1 antag
COCC(C)N1C(=O)Cc2c1nc(N)c1c(N)nc(N3CCN(c4ccccc4F)CC3)c(C#N)c21 (stereo unspecified) | 8 | -4% | -19% | 19% | 6 | -60*
N=c1n(CC(=O)c2ccc(Br)cc2)c2ccccc2n1Cc1ccccc1 | -2 | -10% | i | -1% | -84* | .
CC(C)COC(=O)CNc1n[nH]c(=S)[nH]c1=O | -2 | -3% | 28% | 27% | 12 | ?
COc1ccc(CN2CCc3c([nH]c4ccccc34)C2)c(OC)c1C | 15 | -7% | -41% | -1% | -79* | -25
CC1(C)CC(=O)c2cn3ncnc3nc2C1 | 30 | -7% | -2%[57.5 µM] | -2% | 5 | 20
COCCN1C(=O)N[C@H](c2cccc(C(F)(F)F)c2)C(C(=O)OC)=C1C | . | . | . | 1% | . | .
COc1ccc(Cl)cc1C(=O)Nc1ccc(NC(C)=O)cc1 | -5 | -2% | i | 1% | 0 | 0
Cc1n[nH]c(C)c1N1C(=O)c2cccc3c(N4CCCCCC4)ccc(c23)C1=O | -12 | 0% | ? | 4% | -15 | -65*
COc1ccc(CNC(=O)[C@H](C)NC(=O)C2CC(=O)N(c3ccc(OC)cc3)C2)cc1 (stereo partly specified) | 17 | 0% | i | 0% | -20 | -3
COc1ccc(N(CC(=O)NCc2ccc(C)cc2)S(=O)(=O)c2c(C)nn(C)c2C)cc1 | -2 | -5% | i | 0% | -30 | 0
Cc1ccc(CN(CC(O)COc2cccc3[nH]cc(C)c23)C(C)(C)C)cc1 (stereo unspecified) | -7 | -5% | -19% | 2% | -74* | -27
Nc1nc2c(Cl)cc(Cl)cc2s1 | -4 | 5% | -24% | 3% | -4 | 8
Cc1cc(N2CCOCC2)nc2ccc(NC(=S)NCCC(C)C)cc12 | 9 | -1% | i | 0% | -88* | 2
CN(C)CCOCCOc1ccc(Cl)cc1C(C)(C)C | -38 | -5% | ? | -1% | 9 | ?
COc1ccc(C(=O)COC(=O)C2CCN(S(=O)(=O)c3cccc4cccnc34)CC2)cc1 | -2 | -5% | -18% | 0% | -1 | -3
Cc1ccc2c(c1)N(C(=O)Nc1cccc3c1CCCC3)CC(C)O2 (stereo unspecified) | . | -3% | -31% | 0% | . | ?
O=C(NNC(=O)c1n[nH]c(=O)c2ccccc12)c1ccc(Br)cc1 | -3 | 0% | -2% | 0% | -7 | 0
C[C@H](CO)N1C[C@H](C)[C@@H](CN(C)S(=O)(=O)c2ccccc2)Oc2c(NC(=O)NC3CCCCC3)cccc2C1=O | -10 | -2% | -26% | . | -166* | .
COc1ccccc1N1CCN(Cc2cc(Br)c(O)c3ncccc23)CC1 | -6 | -5% | 3% | -2% | -2 | -92*
Cc1ccc(NS(=O)(=O)c2ccc3c(c2)[C@H]2C=CC[C@H]2[C@@H](c2ccc(F)cc2)N3)cc1C | . | -4% | -29% | -1% | . | -17
CC1CCCCN1S(=O)(=O)c1ccc(N(C(=O)c2cnccn2)C(C(=O)NC2CCCC2)c2cccs2)cc1 (stereo unspecified) | 13 | -3% | i | 3% | 2 | 13
Cn1cc(C(=O)C(F)(F)F)c2ccccc21 | -4 | 0% | -2% | 2% | -3 | -1
Cc1ccccc1CN1CCc2c(OCC(=O)N3CCCc4ccccc43)cccc2C1=O | -123* | -2% | -36% | 6% | -15 | 11
Cc1ccc(NC(=O)C2CSC3(C)CCC(=O)N23)cc1S(=O)(=O)N1CCCCCC1 (stereo unspecified) | 34 | -5% | -94% | -2% | -5 | -1
CCCn1c(N2CCN(CC(=O)NCc3cccs3)CC2)nc2ccccc21 | -6 | -4% | -2% | 2% | -30 | -5
SMILES | hERG WT inh | Glioma ERSR ind | PTHR1 ag | RXFP1 agonist | KCNH2 3.1 inh | RXFP1 antag
NS(=O)(=O)c1ccc(CCNC(=O)C2CCC(Cn3c(=S)[nH]c4ccccc4c3=O)CC2)cc1 (stereo unspecified) | 0 | 1% | -5% | 5% | -18 | -69*
O=C(Nc1ccc(CN2CCOCC2)cc1)c1ccc(-c2cc(Cl)ccc2Cl)o1 | 8 | -8% | -39% | 2% | -76* | -18
CCOc1ccccc1NC(=O)N1CC(C)Oc2ccc(Cl)cc21 (stereo unspecified) | . | -3% | -44% | 1% | . | -83*
CCOC(=O)Cc1nn[nH]n1 | -7 | -4% | i | 0% | -128* | -7
O=C(Nc1ccc(NC(=S)NC(=O)c2ccco2)cc1)c1ccc(Br)cc1 | -6 | -12% | i | . | 0 | -4
COC(=O)c1ccccc1NC(=O)CCS(=O)(=O)c1nc(-c2ccc3c(c2)OCO3)cc(C(F)(F)F)n1 | . | 20% | -21% | 11% | . | -63*
O=C1C(Br)=Cc2cccc3cccc1c23 | -13 | -3% | -37% | -5% | 11 | -69*
CCOC(=O)N1CCN(Cc2nc(N)nc(Nc3ccc(Cl)cc3)n2)CC1 | 6 | 1% | -18% | 2% | -100* | -6
CC(Nc1nc(-c2ccc(F)cc2)cs1)c1nc2cc(C(F)(F)F)ccc2n1CCCO (stereo unspecified) | -16 | -2% | -11% | . | -12 | .
COc1ccc(NC(=O)c2sc3nc(C)nc(N4CCN(c5ccccn5)CC4)c3c2C)cc1Cl | -78* | 4% | 9% | 5% | -114* | -29
Cc1ccc(CSc2nc3cccnc3n2Cc2ccc(C(=O)NC3CCCCC3)cc2)cc1 | . | 4% | -7% | 20µM* | . | -4
CCOC(=O)N1CCN(Cc2nc(N)nc(Nc3ccc(OCC)cc3)n2)CC1 | 0 | -5% | -6%[57.5 µM] | 3% | -86* | 11
Cc1nn(C)c(C)c1NC(=O)CSc1nc(Cc2ccccc2)nc2c1cnn2-c1ccccc1 | 6 | -2% | 12%[57.5 µM] | . | 2 | 0
CC(C)(C)C(=O)NCCc1nc2ccccc2n1CCCCOc1ccc(Cl)cc1 | . | -2% | -38% | -1% | . | -85*
COc1ccc(-c2nc3cc(C)ccn3c2NCc2ccc3c(c2)OCO3)cc1 | -83* | 0% | -48% | 9% | -81* | -5
COc1cc(-c2nnc(SCC(=O)Oc3ccccc3)o2)cc(OC)c1OC | . | ? | 26% | -1% | . | -19
